# Data from PubChem BioAssay (NCATS).
# Records with an inconclusive call do not appear. Active and inactive are the calls of the source. The call rests on the fitted dose curve; in most records, active means well fitted inhibition curve with a large enough effect; inconclusive means small, poorly fitted or top-dose-only effect; inactive means flat fitted curve, though single readings scatter.
# Molecular target: Calcium and integrin-binding protein 1 (Homo sapiens) (UniProt Q99828)
# Experiment: Primary qHTS for Identification of Calcium Integrin Binding Protein 1 (CIB1) Competitor (AID 1508620);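 further: GST tagged CIB1 binding a fluorescein labelled alphaIIb integrin peptide tracer; top concentration of the series differs between compounds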
# Details: CIB1-GST / FITC-alphaIIb peptide fluorescence polarization; series mostly up to 114 µM; activity change, negative = inhibition: at the top concentration
# How it was run: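 Fluorescence polarization competition: CIB1-GST (1 uM final) preincubated with compound 15 min at room temperature, then FITC-labeled alphaIIb peptide (100 nM final) added for another 15 min. Polarization read at Ex 480/Em 540.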
# On the % scale 0 is the no-effect control and ±100 the full control effect.
# Chain of Calcium and integrin-binding protein 1 (Homo sapiens) (Q99828 whole entry, looked up): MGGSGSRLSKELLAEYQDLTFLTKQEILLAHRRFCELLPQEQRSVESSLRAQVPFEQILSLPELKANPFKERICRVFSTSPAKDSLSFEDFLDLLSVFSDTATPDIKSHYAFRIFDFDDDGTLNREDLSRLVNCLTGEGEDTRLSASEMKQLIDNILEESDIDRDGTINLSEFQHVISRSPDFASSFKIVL
row,Structure (SMILES),"activity change, negative = inhibition"
1,O=C1CCc2cc(S(=O)(=O)Nc3ccccc3Cl)ccc2N1,-6.14% (inactive)
2,Cc1ccc(S(=O)(=O)Nc2cccc3cccnc23)cc1,1.42% (inactive)
3,Fc1cc(Cl)cc(-c2ccc(CNc3nc(-c4ccccc4C(F)(F)F)nc4ccccc34)cc2)c1,36.4% (inactive)
4,COc1ccc(-c2ccc(Nc3nc(-c4ccncc4)nc4ccccc34)cc2F)cc1F,5.65% (inactive)
5,O=[S+]([O-])(c1ccc2c(c1)OCCO2)N1CCN([S+](=O)([O-])c2cc(Cl)ccc2F)CC1,3.78% (inactive)
6,CCCCN(C)C(=O)Cn1nc(-c2ccc(OC)cc2)ccc1=O,0.31% (inactive)
7,COc1ccc(C2=Nn3c(nnc3-c3ccccc3OC)SC2)cc1OCC1CC1,0.168% (inactive)
8,COc1ccc(-c2ccc3nnc(-c4ccccc4OC)n3n2)cc1OC,-9.15% (inactive)
9,Cc1ccnc(NC(=S)N2CCN(c3cccc(C(F)(F)F)c3)C2)c1,0.285% (inactive)
10,Oc1ccc(CNCc2ccccc2F)c2cccnc12,-1.64% (inactive)
11,Cc1cc2c(s1)c1cnn(Cc3c(F)cccc3C(F)(F)F)c(=O)c1n2C,2.92% (inactive)
12,O=C1CCc2cc(S(=O)(=O)Nc3cccc(-c4ccccc4)c3)ccc2N1,2.35% (inactive)
13,Cn1c2cc(C=O)sc2c2cnn(Cc3ccccc3F)c(=O)c21,2.22% (inactive)
14,N=c1c2c(ccn1CCc1ccccc1)Oc1ccc3ccccc3c1C2c1ccccc1 (centres undefined),14.2% (inactive)
15,CN(C)c1ccc(C(=O)NCC(=O)OC(C(=O)Nc2cc(C(F)(F)F)ccc2Cl)c2ccccc2)cc1 (centres undefined),5.84% (inactive)
16,Cc1ccc(CCN2C(=O)c3ccc(C(=O)O)cc3C2=O)cc1,-4.65% (inactive)
17,Cc1cc2c(s1)c1cnn(Cc3c(F)c(F)cc(F)c3F)c(=O)c1n2C,2.85% (inactive)
18,Cc1cc2c(s1)c1cnn(Cc3c(F)ccc(F)c3Cl)c(=O)c1n2C,11.9% (inactive)
19,CC(C)(C)n1cnc2cc(C(=O)N3CCCCC3)ccc21,8.77% (inactive)
20,CC(Nc1nc(-c2ccccc2C(F)(F)F)nc2ccccc12)c1ccc(-c2ccncc2)cc1 (centres undefined),6.59% (inactive)

row,Structure (SMILES),"activity change, negative = inhibition"
1,COc1cccc(N2C(=O)c3ccccc3C2=O)c1,3.32% (inactive)
2,CCC(=O)NC(c1ccco1)c1cc(Cl)c2cccnc2c1O (centres undefined),-12.2% (inactive)
3,O=C(Cn1nc(-c2ccccc2)ccc1=O)NCCc1ccccc1,-0.404% (inactive)
4,CC(=O)Nc1ccc(CNc2ncnc3ccc(-c4c(C)noc4C)cc23)cc1,1.71% (inactive)
5,Cc1cccc(C2N=C(Nc3nc4ccccc4o3)NC3=C2C(=O)CCC3)c1 (centres undefined),-3.54% (inactive)
6,CC(=O)NC(C)c1cc(Cl)c2ccccc2c1O (centres undefined),-11.9% (inactive)
7,CC(C)(C)OC(=O)N1CCN(c2ccc(NCc3ccoc3-c3ccc(C#N)cc3)cc2)CC1,3.7% (inactive)
8,COc1ccccc1NS(=O)(=O)c1ccc2c(c1)CCC(=O)N2,1.28% (inactive)
9,N/C(=N\c1nnc(-c2ccncc2)s1)Nc1ccc(F)c(C(F)(F)F)c1,5.88% (inactive)
10,c1cncc(-c2ccc(CNc3nc(C4CCCC4)nc4ccccc34)cc2)c1,6.46% (inactive)
11,Nc1ccc(NC(=O)Nc2nnc(-c3ccncc3)s2)cc1C(F)(F)F,-1.31% (inactive)
12,O=C1Cc2cc(S(=O)(=O)N3CCN(c4ccc(Cl)cc4)CC3)ccc2N1,-2.71% [at 228 µM] (inactive)
13,COc1cccc(C2c3c(ncn(CCCN4CCOCC4)c3=N)Oc3ccc4ccccc4c32)c1 (centres undefined),-2.17% (inactive)
14,O=C(O)c1ccc2c(c1)C(=O)N([C@]1(C(=O)O)C[C@H]1c1ccccc1)C2=O,-2.57% (inactive)
15,Cn1c2cc(Br)sc2c2cnn(Cc3ccccc3F)c(=O)c21,1.15% (inactive)
16,O=C1c2ccccc2C(=O)N1Cc1cccnc1,-0.263% (inactive)
17,Cc1cc(C)nc(NC(=S)N2CCN(c3ccc4cnccc4c3)CC2)c1,-1.09% (inactive)
18,N#Cc1nc(Nc2cccc(F)c2)nc(NC2CCCC2)n1,2.97% (inactive)
19,Nc1ncc(S(=O)(=O)N2CCOCC2)s1,8.86% (inactive)
